Out of some 52,000 compounds screened, about 1,700 (3.3%) were called active. This excerpt belongs to a sample that is enriched for actives. Unmarked numbers belong to inactive results. Rule as the data show it: active = survival mostly below about 52% (no sharp cut-off); inactive = mostly above about 56%.

Results on 89 compounds are retold here after PubChem BioAssay AID463173 (ICCB-Longwood Screening Facility, Harvard Medical School, 2010).

In this assay the test system is Wild type. The assay is described as follows: growth inhibition of S. aureus wild type versus tarO mutant, primary screen, teichoic acid synthesis inhibitors, RN4220, OD600 (AID 463173). The note with it: S. aureus RN4220 wild type/DeltatarO growth, OD600, 18 h, hits give low values, screened at 18.75 µg/mL (by protocol).
Take `Cc1ccc(N2CCN(C(=O)C3CCN(c4ncnc5c4nc4n5CCCCC4)CC3)CC2)c(C)c1`: the survival was 55%.

For the compound `Cc1c(Cl)cccc1-n1nnc(-c2nc(-c3ccc4c(c3)OCO4)no2)c1C`, the survival is 73%.

Regarding `COc1ccc(-n2c(SCC(=O)N3CCC(C)CC3)nc3c([nH]c4ccccc43)c2=O)cc1`, the survival was 79%.

Turning to `CCc1nc2ccccc2n1CCO`, the survival is 101%.

For the compound `O=C(Cn1c2ncccc2c(=O)n1-c1ccccc1)NCc1ccccc1`, the survival was 80%.

As for `CCOc1ccc(-n2c(C)nc3cc(C(=O)NCCC4=CCCCC4)ccc32)cc1`, the survival was -6% (active).

For the compound `O=C(Nc1ccccc1NC(=O)c1cccs1)c1cccs1`, the survival is 111%.

Consider `O=C(c1nc(-c2ccc(Cl)cc2)n2c1CCCCC2)N1CCN(c2ccc(F)cc2)CC1`, for which the survival was 70%.

On to `CCOc1ccc(C(=O)NCc2ccc3c(c2)CCN3C(=O)c2ccccc2)cc1`, for which the survival was -4% (active).

For `CCCSc1nnc2n(-c3cccc(C)c3)c(=O)c3c4c(sc3n12)CCCC4`, the survival was 2% (active).

For the compound `CCCCc1c(C)nc2c(-c3ccc(Cl)cc3)c(C)[nH]n2c1=O`, the survival was -13% (active).

Take `Cc1ccc(C(=O)Nc2ccc3c(c2)N(C)C(=O)c2ccccc2S3)cc1F`: the survival was 72%.

Take `Cc1ccc(SCc2nc(-c3ccc(C(=O)NCc4ccc(Cl)cc4)cc3)oc2C)cc1`: the survival is 64%.

In the case of `COc1ccc(-c2cc(C(F)(F)F)nc(SCC(=O)N3CCCCC3)n2)cc1OC`, the survival is 90%.

Consider `O=C(CN1C(=O)CCn2nc(-c3ccccc3)cc21)NCc1ccccc1`, for which the survival is 124%.

`Cc1ccnc(NC(c2cccc(O)c2)c2ccc3ccc(C)nc3c2O)c1` (centres undefined): the survival was 74%.

Take `CCOc1ccc(CNC(=O)c2cc3c(s2)-c2ccccc2OC3)cc1`: the survival is 91%.

Consider `Cc1ccc(NC(=O)Cn2nc(C(F)(F)F)c3c2CCC3)cc1C`, for which the survival was 81%.

With `Cc1cccc(CSc2nc3c(c(=O)[nH]2)CCC3)c1`, the survival was 78%.

Regarding `CC1=C(C(=O)NCc2cccc(F)c2)C2(CCCCC2)OC1=O`, the survival was 10% (active).

Regarding `CCCc1cc(=O)oc2cc(C)c3c(-c4cccc(OC)c4)coc3c12`, the survival was 74%.

Consider `CCOC(=O)c1ccccc1NC(=O)Cn1c(=O)n(-c2ccc(CC)cc2)c(=O)c2c(C)c(C(=O)N(C)C)sc21`, for which the survival is -2% (active).

Consider `CCc1ccccc1NC(=O)c1cc2sc(Cl)cc2n1CC`, for which the survival is 90%.

As for `COc1cccc(NS(=O)(=O)c2ccc3c(c2)[C@H]2C=CC[C@H]2[C@@H](c2ccccc2Cl)N3)c1`, the survival was 131%.

Regarding `O=C(c1ccc(F)cc1)n1nc(-c2ccccc2)nc1NCc1ccc(F)cc1`, the survival is 19%.

As to `CCOc1ccc(C(=O)c2cnc3ccc(Cl)cc3c2S(=O)(=O)c2ccc(C)cc2)cc1`, the survival is 86%.

On to `O=C(CSc1nc2c([nH]c3ccccc32)c(=O)n1-c1ccc(F)cc1)NCc1ccco1`, for which the survival is 88%.

Take `C#CC(C)(CC)NC(=O)Cn1nnc(-c2ccc(OCc3ccccc3Cl)cc2)n1` (centres undefined): the survival is 74%.

As for `CCOC(=O)c1cnc2ccc(OCC)cc2c1N1CCN(c2ccccc2F)CC1`, the survival was -12% (active).

As to `COc1ccc(CNC(=O)CCCn2nc(C)c3c(C)n(-c4ccc(C)cc4)nc3c2=O)cc1OC`, the survival was 71%.

Take `CCc1ccc(NC(=O)Cn2nnc(C(=O)NCc3ccco3)c2N)cc1`: the survival is 94%.

Take `CCOc1ccc(C(=O)c2cn(Cc3ccccc3OC)c3cc4c(cc3c2=O)OCCO4)cc1`: the survival was 80%.

`CCOc1ccccc1N(CC)C(=O)c1cc2ccc3cccnc3c2[nH]1`: the survival is 74%.

Regarding `COc1ccc(OC)c(CNc2ncc(-c3ccc(Cl)cc3)n2C)c1`, the survival is 34%.

Take `CCOC(=O)c1ccc(N2C(=O)c3n[nH]c(-c4ccco4)c3C2c2ccc(O)cc2)cc1` (centres undefined): the survival is 67%.

In the case of `O=C(CSc1nc2c([nH]c3ccccc32)c(=O)n1-c1ccccc1)Nc1ccc2c(c1)OCCO2`, the survival is 87%.

Consider `Cc1cccc(-c2nc(CSCC(=O)N3CCN(c4ccccc4)CC3)c(C)o2)c1`, for which the survival is 18% (active).

For the compound `COc1cc(NC(=O)N2c3ccccc3Sc3ccccc32)cc(OC)c1`, the survival was 65%.

`Cc1cccc(N(CC(=O)NC(C)c2ccccc2)S(=O)(=O)c2ccccc2)c1C` (centres undefined): the survival is 79%.

In the case of `CC1CCN(S(=O)(=O)c2ccc(S(=O)(=O)N3CCCN(Cc4ccccc4)C3)cc2)CC1`, the survival is 107%.

As to `CCN(CCCNC(=O)CSc1cc(=O)n(C)c2ccccc12)c1ccccc1`, the survival was 77%.

For `Cc1cccc(N2CCN(C(=O)C3CCN(Cc4nc(-c5ccc(Cl)cc5)oc4C)CC3)CC2)c1C`, the survival is 47%.

Turning to `O=C(Cn1c(=O)n(Cc2ccccc2)c(=O)c2sc3ccccc3c21)NCc1ccccc1Cl`, the survival was 125%.

Take `Cc1c(C(=O)OC(C)C)sc(NC(=O)C2c3ccccc3Oc3ccccc32)c1C(=O)OC(C)C`: the survival was 87%.

Consider `CCn1c(C(=O)NCc2cccc(Br)c2)cc2oc3ccccc3c21`, for which the survival was 7% (active).

On to `CCOc1ccc(CNS(=O)(=O)c2ccc3[nH]c(=O)ccc3c2)cc1`, for which the survival was 80%.

Turning to `CCn1c(CNC(=O)c2ccc(OC)cc2)nnc1SCC(=O)Nc1cccc(C)c1`, the survival was 119%.

Regarding `Cc1cccc(-c2nc(CSCC(=O)N3CCN(c4cccc(C)c4C)CC3)c(C)o2)c1`, the survival is 0% (active).

As for `CC1CCCN(c2c(S(=O)(=O)c3ccccc3)cnc3ccc(Cl)cc23)C1` (centres undefined), the survival was 121%.

Take `CCn1cc(CCC(=O)NCc2ccccc2OC)c2ccccc21`: the survival is 76%.

With `COc1cc(C(=O)Nc2ccc3nc(SCc4ccc(C)cc4)sc3c2)cc(OC)c1OC`, the survival is 113%.

For the compound `COc1ccc(CNS(=O)(=O)c2ccc(C(=O)N(C)C)s2)cc1`, the survival was 87%.

For `CCc1ccc(NC(=O)CC2C(=O)N(c3cccc(OC)c3)C(=O)N2C2CCCC2)cc1` (centres undefined), the survival is 120%.

`COc1ccc2c(c1)c1c(c(=O)n(Cc3ccccc3)c(=O)n1CC(=O)Nc1c(C)cccc1C)n2C`: the survival was 81%.

Take `Cc1cc(C)c(NC(=O)c2oc3c(c2C)-c2[nH]ncc2CC3)c(C)c1`: the survival was 81%.

In the case of `CC1CCN(c2oc(-c3cccs3)nc2S(=O)(=O)c2ccccc2)CC1`, the survival was 24%.

As for `C#CCNC(=O)NC1CCCN(S(=O)(=O)c2ccc(C)cc2)C1` (centres undefined), the survival is 112%.

Turning to `CCOc1ccc(C(=O)Nc2ccc(C(=O)OCc3cc(=O)n4c(C)csc4n3)cc2)cc1`, the survival is 85%.

Take `COc1ccccc1Cc1nc2ccccc2nc1SCC(=O)Nc1cc(Cl)ccc1OC`: the survival was 89%.

Regarding `Cc1cccc2c1-c1sc(C(=O)N(C)c3cccc(C(F)(F)F)c3)cc1CO2`, the survival is 24%.

With `COc1cccc(C(=O)N(Cc2nc(-c3ccc(Cl)cc3)no2)C(C)C)c1OC`, the survival is 46%.

As to `CCCCS(=O)(=O)c1oc(-c2ccc(F)cc2)nc1S(=O)(=O)c1ccccc1`, the survival was 7% (active).

Take `CCOc1ccc(C(c2c(O)cc(C)n(Cc3ccco3)c2=O)N2CCN(C)CC2)cc1` (centres undefined): the survival is 66%.

Consider `COc1ccc(-c2csc3ncnc(Nc4cccc(F)c4)c23)cc1`, for which the survival was -3% (active).

As for `COc1ccc(C(=O)/C=C/c2cn(CC(O)CN3CCc4ccccc43)c3ccccc23)cc1` (centres undefined), the survival was 63%.

Take `COc1ccccc1N1CCN(C(=O)c2cnn(-c3ccc(F)cc3F)c2C2CCNCC2)CC1`: the survival is 0% (active).

For the compound `CCn1c(CCNC(=O)C2CCCO2)nnc1SC` (centres undefined), the survival was 94%.

On to `Cc1ccc(OCC(=O)Nc2ccc3nc(SCC(=O)N4CCCC4)sc3c2)cc1`, for which the survival was 91%.

In the case of `Cc1ccc(N2CC(NC(=O)c3ccc(S(=O)(=O)N4CCOCC4)cc3)CC2=O)cc1` (centres undefined), the survival is 47%.

`CC(C)NC(=O)CSc1nc2ccccc2nc1N1CCCCC1`: the survival was -28% (active).

In the case of `O=C(C1c2ccccc2Oc2ccccc21)N1CCCCC1`, the survival is 103%.

For `COc1ccc(C2C(=O)N(C3CCCCCC3)CC(=O)N2Cc2ccccc2)cc1` (centres undefined), the survival was 67%.

With `Cc1ccc(OCCn2c(CNc3ccccc3C)nc3ccccc32)cc1`, the survival is 57%.

Take `Cc1cccc(NCc2nc3ccccc3n2CCOc2ccccc2C)c1`: the survival was -18% (active).

For `COc1ccc(CNC(=O)c2ccc(-c3nc(CSc4ccc(C)cc4)c(C)o3)cc2)cc1OC`, the survival is -3% (active).

Consider `CCCN(CCC)c1nc(-c2ccccc2F)nc2ccccc12`, for which the survival was 1% (active).

As for `Cc1cc(=O)c2cc(C(=O)Nc3ccc(F)cc3)ccc2[nH]1`, the survival was 87%.

As to `CCc1nc2nc(C)cc(Nc3ccc(OC)cc3OC)n2n1`, the survival was 75%.

Consider `N#Cc1c(Nc2cccc(F)c2)sc(C(=O)c2ccc(Cl)cc2)c1N`, for which the survival is 101%.

`CCOc1ccc(NC(=O)CSc2nnc3scc(-c4ccccc4)n23)cc1`: the survival was 48%.

With `Cc1cccc(NC(=O)CSc2nnc(C)c(=O)[nH]2)c1`, the survival was 101%.

As for `CC(Sc1nc(=O)cc(N)n1CCc1ccccc1)C(=O)Nc1ccccc1C#N` (centres undefined), the survival was 75%.

With `CCCCNC(=O)c1nn(-c2ccc(C)cc2)c(=O)c2c1c1ccccc1n2C`, the survival is 79%.

Take `Cc1ccn2c(Nc3ccc4c(c3)OCCO4)c(-c3ccc(C)o3)nc2c1`: the survival is 75%.

With `CCOC(=O)N1CCN(Cc2nc3cc(NC(=O)c4ccc(OC)cc4)ccc3n2C(C)C)CC1`, the survival was 89%.

With `Cc1cc(C)cc(Nc2cc(C(=O)NCCCN(C)C3CCCCC3)c3ccccc3n2)c1`, the survival is 26% (active).

Take `COc1cccc(CNC(=O)Cn2c(=O)nc(-c3ccccc3F)c3cc(Cl)ccc32)c1`: the survival is 82%.

Regarding `CC(C)(C)C1CCc2c(sc(NC(=O)c3cccc(Cl)c3)c2C(N)=O)C1` (centres undefined), the survival is 75%.

Take `CN(C)C(=O)CN(C#N)c1nc(Cl)nc(N(C)C)n1`: the survival is 110%.
